The other results are listed elsewhere or left out. The true hit rate is not given.

Consider 47 sequences from the supplement of paper PMC3545927.

The test deals with furin, P09958. The test can be described thus: furin cleavage Z-score vs untreated control; higher = more cleavage, active = 3.5 or more, inactive = 1 or less, 8 variable residues between constant flanks. In short, it runs like this:
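Magnetic beads held 8-mer peptides by the N-terminus, each fused to a cDNA oligonucleotide, and purified furin was added for 7.5, 15 or 30 min. Released DNA was sequenced after PCR adapter tagging. The cleavage Z-score is the log count relative to furin-free reactions, lowess-adjusted and divided by median absolute deviation.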
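Further: purified furin at 1:10 enzyme:substrate in 50 mM HEPES pH 7.5.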

Chain of furin, P09958 (P09958 whole entry, the tested form may be a part): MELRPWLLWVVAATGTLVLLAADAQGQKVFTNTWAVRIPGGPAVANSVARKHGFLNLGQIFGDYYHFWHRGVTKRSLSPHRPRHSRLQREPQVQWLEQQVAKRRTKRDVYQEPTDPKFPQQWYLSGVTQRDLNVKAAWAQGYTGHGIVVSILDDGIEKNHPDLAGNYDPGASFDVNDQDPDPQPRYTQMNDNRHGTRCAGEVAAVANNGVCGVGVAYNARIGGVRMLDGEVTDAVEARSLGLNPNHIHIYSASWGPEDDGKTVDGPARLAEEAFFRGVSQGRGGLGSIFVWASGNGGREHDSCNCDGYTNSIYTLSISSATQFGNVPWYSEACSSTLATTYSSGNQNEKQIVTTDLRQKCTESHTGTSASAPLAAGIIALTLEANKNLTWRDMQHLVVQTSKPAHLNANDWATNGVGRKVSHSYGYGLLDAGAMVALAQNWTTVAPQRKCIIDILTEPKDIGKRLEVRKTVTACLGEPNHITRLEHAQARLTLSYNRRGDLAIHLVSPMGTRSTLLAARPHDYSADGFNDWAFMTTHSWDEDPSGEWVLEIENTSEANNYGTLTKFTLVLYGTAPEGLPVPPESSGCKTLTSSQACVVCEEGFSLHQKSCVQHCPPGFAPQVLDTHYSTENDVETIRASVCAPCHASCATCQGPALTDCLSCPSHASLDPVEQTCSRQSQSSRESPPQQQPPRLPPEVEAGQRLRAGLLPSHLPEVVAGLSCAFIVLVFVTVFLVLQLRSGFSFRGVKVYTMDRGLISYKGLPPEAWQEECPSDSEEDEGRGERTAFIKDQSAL

B1: HC91 (peptide)
chain: CAVVCKSMSYAGNASASA
Regarding B1, the “furin cleavage Z-score” value by setting is: (7.5 min) -0.0467 (inactive); (15 min) 0.255 (inactive); (30 min) 0.551 (inactive).

B2: HC1848 (peptide)
chain: CATWPCSGSWAGNASASA
For B2, the “furin cleavage Z-score” value was -0.614 (inactive) (7.5 min), -1.25 (inactive) (15 min) and -0.879 (inactive) (30 min).

B3: HC720 (peptide)
chain: CASLTPCTCGAGNASASA
For the sequence B3, the “furin cleavage Z-score” value (7.5 min) is -1.42 (inactive), the “furin cleavage Z-score” value (15 min) was -1.23 (inactive) and the “furin cleavage Z-score” value (30 min) is -1.24 (inactive).

B4: HC1665 (peptide)
chain: CALEECSQHLAGNASASA
As to B4, the “furin cleavage Z-score” value reads like this: (7.5 min) 0.42 (inactive); (15 min) 0.627 (inactive); (30 min) 0.0701 (inactive).

B5: FS-522 (peptide)
chain: CAAKSRPVRDAGNASASA
Turning to B5, the “furin cleavage Z-score” value reads like this: (7.5 min) 8.85 (active); (15 min) 8.99 (active); (30 min) 6.37 (active).

B6: FS-2273 (peptide)
chain: CARKSRPVSVAGNASASA
Consider B6, for which the “furin cleavage Z-score” value is 0.443 (inactive) (7.5 min), -0.359 (inactive) (15 min) and 1.47 (30 min).

B7: FS-2605 (peptide)
chain: CARSKRGWVWAGNASASA
On to B7, for which the “furin cleavage Z-score” value is 0.844 (inactive) (7.5 min), 3.21 (15 min) and 4 (active) (30 min).

B8: FS-2100 (peptide)
chain: CARVKRGSKVAGNASASA
For the sequence B8, the “furin cleavage Z-score” value (7.5 min) stood at 2.43, the “furin cleavage Z-score” value (15 min) was 3.33 and the “furin cleavage Z-score” value (30 min) was 4.45 (active).

B9: FS-2164 (peptide)
chain: CARPKRGWVWAGNASASA
B9: the “furin cleavage Z-score” value runs as follows: (7.5 min) -0.398 (inactive); (15 min) -0.529 (inactive); (30 min) 2.44.

B10: FS-2101 (peptide)
chain: CARVKRGWVWAGNASASA
In the case of B10, the “furin cleavage Z-score” value runs as follows: (7.5 min) 2.07; (15 min) 4.37 (active); (30 min) 8.77 (active).

B11: HC1282 (peptide)
chain: CARVESENKVAGNASASA
Consider B11, for which the “furin cleavage Z-score” value by setting is: (7.5 min) 0.35 (inactive); (15 min) -0.0116 (inactive); (30 min) 1.18.

B12: FS-2530 (peptide)
chain: CARVKRIFYQAGNASASA
On to B12, for which the “furin cleavage Z-score” value is 1.69 (7.5 min), -1.51 (inactive) (15 min) and 0.645 (inactive) (30 min).

B13: FS-2459 (peptide)
chain: CARSKRSWMWAGNASASA
In the case of B13, the “furin cleavage Z-score” value reads like this: (7.5 min) 0.863 (inactive); (15 min) 2.1; (30 min) 6.05 (active).

B14: HC410 (peptide)
chain: CAAKSVCGPVAGNASASA
Take B14: the “furin cleavage Z-score” value was -0.0296 (inactive) (7.5 min), 1.97 (15 min) and -1.19 (inactive) (30 min).

B15: HC635 (peptide)
chain: CAVYNHLTPLAGNASASA
Take B15: the “furin cleavage Z-score” value is -0.863 (inactive) (7.5 min), 0.0646 (inactive) (15 min) and -0.69 (inactive) (30 min).

B16: HC2332 (peptide)
chain: CAEEPCHRPSAGNASASA
As for B16, the “furin cleavage Z-score” value is 0.704 (inactive) (7.5 min), 0.583 (inactive) (15 min) and -1.24 (inactive) (30 min).

B17: FS-3115 (peptide)
chain: CARVARSGRDAGNASASA
Turning to B17, the “furin cleavage Z-score” value is 2.88 (7.5 min), 2.99 (15 min) and 4.3 (active) (30 min).

B18: FS-2868 (peptide)
chain: CAKLKRSHELAGNASASA
In the case of B18, the “furin cleavage Z-score” value was 0.465 (inactive) (7.5 min), 2.2 (15 min) and 1.3 (30 min).

B19: FS-3114 (peptide)
chain: CARVARLLSAAGNASASA
With B19, the “furin cleavage Z-score” value runs as follows: (7.5 min) -1.2 (inactive); (15 min) 0.294 (inactive); (30 min) -1.59 (inactive).

B20: FS-2407 (peptide)
chain: CARVWRDSFLAGNASASA
B20: the “furin cleavage Z-score” value by setting is: (7.5 min) -0.29 (inactive); (15 min) 1.62; (30 min) 0.504 (inactive).

B21: FS-1324 (peptide)
chain: CAFLKRSGRDAGNASASA
With B21, the “furin cleavage Z-score” value runs as follows: (7.5 min) 4.93 (active); (15 min) 3.96 (active); (30 min) 4.12 (active).

B22: FS-1842 (peptide)
chain: CARVARSRELAGNASASA
For the sequence B22, the “furin cleavage Z-score” value (7.5 min) is 4.74 (active), the “furin cleavage Z-score” value (15 min) is 5.44 (active) and the “furin cleavage Z-score” value (30 min) was 7.45 (active).

B23: HC926 (peptide)
chain: CATPAETTVRAGNASASA
For the sequence B23, the “furin cleavage Z-score” value is, setting by setting: (7.5 min) -0.713 (inactive); (15 min) 1.4; (30 min) -0.157 (inactive).

B24: HC1091 (peptide)
chain: CAGALVAFKIAGNASASA
Regarding B24, the “furin cleavage Z-score” value is, setting by setting: (7.5 min) -1.03 (inactive); (15 min) -0.999 (inactive); (30 min) -1.45 (inactive).

B25: HC1464 (peptide)
chain: CAMGSSYGFQAGNASASA
Turning to B25, the “furin cleavage Z-score” value (7.5 min) was 0.332 (inactive), the “furin cleavage Z-score” value (15 min) is -0.28 (inactive) and the “furin cleavage Z-score” value (30 min) was -0.392 (inactive).

B26: FS-1288 (peptide)
chain: CASYFRKKRSAGNASASA
With B26, the “furin cleavage Z-score” value is, setting by setting: (7.5 min) 10.9 (active); (15 min) 10.4 (active); (30 min) 8.85 (active).

B27: FS-990 (peptide)
chain: CAEHVRKLRSAGNASASA
As to B27, the “furin cleavage Z-score” value was 9.51 (active) (7.5 min), 9.45 (active) (15 min) and 7.69 (active) (30 min).

B28: FS-1450 (peptide)
chain: CAEHFRKKRSAGNASASA
B28: the “furin cleavage Z-score” value (7.5 min) is 13.1 (active), the “furin cleavage Z-score” value (15 min) was 12 (active) and the “furin cleavage Z-score” value (30 min) is 10.4 (active).

B29: HC2091 (peptide)
chain: CAVVCCSMSDAGNASASA
On to B29, for which the “furin cleavage Z-score” value by setting is: (7.5 min) -0.81 (inactive); (15 min) 0.345 (inactive); (30 min) -0.759 (inactive).

B30: HC919 (peptide)
chain: CALCECYDAGAGNASASA
Take B30: the “furin cleavage Z-score” value by setting is: (7.5 min) -0.871 (inactive); (15 min) 0.625 (inactive); (30 min) -1.3 (inactive).

B31: HC1179 (peptide)
chain: CAGHVKNGTMAGNASASA
Turning to B31, the “furin cleavage Z-score” value is, setting by setting: (7.5 min) 0.572 (inactive); (15 min) 0.821 (inactive); (30 min) 0.846 (inactive).

B32: FS-1899 (peptide)
chain: CARIRRDVRVAGNASASA
Consider B32, for which the “furin cleavage Z-score” value is, setting by setting: (7.5 min) 8.22 (active); (15 min) 10.4 (active); (30 min) 7.12 (active).

B33: FS-2927 (peptide)
chain: CARFSKSADEAGNASASA
On to B33, for which the “furin cleavage Z-score” value was -0.221 (inactive) (7.5 min), -0.408 (inactive) (15 min) and -0.912 (inactive) (30 min).

B34: FS-2951 (peptide)
chain: CARIKKDKKEAGNASASA
For B34, the “furin cleavage Z-score” value is -1.75 (inactive) (7.5 min), -0.739 (inactive) (15 min) and -0.88 (inactive) (30 min).

B35: HC843 (peptide)
chain: CAVALSTTGEAGNASASA
As for B35, the “furin cleavage Z-score” value is -1.85 (inactive) (7.5 min), -1.96 (inactive) (15 min) and -0.758 (inactive) (30 min).

B36: FS-1956 (peptide)
chain: CARIRRGTDEAGNASASA
For the sequence B36, the “furin cleavage Z-score” value runs as follows: (7.5 min) 12.4 (active); (15 min) 12.2 (active); (30 min) 8.37 (active).

B37: FS-3189 (peptide)
chain: CARIRRDANEAGNASASA
For the sequence B37, the “furin cleavage Z-score” value is, setting by setting: (7.5 min) 13.3 (active); (15 min) 13.5 (active); (30 min) 9.85 (active).

B38: FS-2929 (peptide)
chain: CARGARGVRVAGNASASA
Take B38: the “furin cleavage Z-score” value (7.5 min) was -0.658 (inactive), the “furin cleavage Z-score” value (15 min) is -0.415 (inactive) and the “furin cleavage Z-score” value (30 min) was -0.385 (inactive).

B39: HC2416 (peptide)
chain: CAEVPCHRPGAGNASASA
With B39, the “furin cleavage Z-score” value (7.5 min) is -0.244 (inactive), the “furin cleavage Z-score” value (15 min) is -0.922 (inactive) and the “furin cleavage Z-score” value (30 min) is 0.598 (inactive).

B40: HC441 (peptide)
chain: CATKVCGAPPAGNASASA
In the case of B40, the “furin cleavage Z-score” value (7.5 min) was 0.138 (inactive), the “furin cleavage Z-score” value (15 min) was 0.123 (inactive) and the “furin cleavage Z-score” value (30 min) is -0.197 (inactive).

B41: FS-1964 (peptide)
chain: CARPRRFFPGAGNASASA
Regarding B41, the “furin cleavage Z-score” value reads like this: (7.5 min) -0.922 (inactive); (15 min) -0.718 (inactive); (30 min) -0.224 (inactive).

B42: FS-2502 (peptide)
chain: CARPRRGSLRAGNASASA
As for B42, the “furin cleavage Z-score” value (7.5 min) is -1.01 (inactive), the “furin cleavage Z-score” value (15 min) is -0.431 (inactive) and the “furin cleavage Z-score” value (30 min) turned out to be 1.07.

B43: FS-2359 (peptide)
chain: CARPRRGSHPAGNASASA
As to B43, the “furin cleavage Z-score” value reads like this: (7.5 min) 0.189 (inactive); (15 min) 1.65; (30 min) 2.41.

B44: FS-3200 (peptide)
chain: CARPRRSAPKAGNASASA
With B44, the “furin cleavage Z-score” value was 8.12 (active) (7.5 min), 8.75 (active) (15 min) and 6.05 (active) (30 min).

B45: FS-2503 (peptide)
chain: CARPRRRLGPAGNASASA
For the sequence B45, the “furin cleavage Z-score” value runs as follows: (7.5 min) 0.585 (inactive); (15 min) 1.48; (30 min) 1.2.

B46: FS-2059 (peptide)
chain: CARPRRSAGKAGNASASA
As to B46, the “furin cleavage Z-score” value was 6.62 (active) (7.5 min), 6.92 (active) (15 min) and 6.48 (active) (30 min).

B47: FS-1863 (peptide)
chain: CARPRRSAHRAGNASASA
For B47, the “furin cleavage Z-score” value is, setting by setting: (7.5 min) 8.93 (active); (15 min) 9.74 (active); (30 min) 8.89 (active).
